{"source": "the supplement of paper PMC6411743", "assay_in_all_cases": "NP40-soluble protein abundance relative to vehicle (solubility fold change) (ratio); higher = more soluble protein in presence of ATP", "key": {"LAGE3": {"target": "T1, LAGE3 (UniProt Q14657)", "T1 sequence (whole entry)": "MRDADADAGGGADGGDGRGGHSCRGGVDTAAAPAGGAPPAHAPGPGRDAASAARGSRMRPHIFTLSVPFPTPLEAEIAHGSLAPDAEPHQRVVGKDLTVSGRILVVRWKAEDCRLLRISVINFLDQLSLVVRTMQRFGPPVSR", "method_in_brief": "(§1)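 In three independent experiments, Jurkat crude lysate made by Dounce homogenisation was treated for 10 min at room temperature and then 3 min at 37 °C with eight concentrations ranging from 0.1 to 10 mM. It was then solubilised with 0.8% NP40 plus benzonase for 60 min at 4 °C and ultracentrifuged. The supernatant was TMT-labelled for LC-MS/MS, and each value is the fold change against the detergent-processed vehicle for the same replicate, using vsn-normalised intensities.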"}, "NHLRC2": {"target": "T2, NHLRC2 (UniProt Q8NBF2)", "T2 sequence (whole entry)": "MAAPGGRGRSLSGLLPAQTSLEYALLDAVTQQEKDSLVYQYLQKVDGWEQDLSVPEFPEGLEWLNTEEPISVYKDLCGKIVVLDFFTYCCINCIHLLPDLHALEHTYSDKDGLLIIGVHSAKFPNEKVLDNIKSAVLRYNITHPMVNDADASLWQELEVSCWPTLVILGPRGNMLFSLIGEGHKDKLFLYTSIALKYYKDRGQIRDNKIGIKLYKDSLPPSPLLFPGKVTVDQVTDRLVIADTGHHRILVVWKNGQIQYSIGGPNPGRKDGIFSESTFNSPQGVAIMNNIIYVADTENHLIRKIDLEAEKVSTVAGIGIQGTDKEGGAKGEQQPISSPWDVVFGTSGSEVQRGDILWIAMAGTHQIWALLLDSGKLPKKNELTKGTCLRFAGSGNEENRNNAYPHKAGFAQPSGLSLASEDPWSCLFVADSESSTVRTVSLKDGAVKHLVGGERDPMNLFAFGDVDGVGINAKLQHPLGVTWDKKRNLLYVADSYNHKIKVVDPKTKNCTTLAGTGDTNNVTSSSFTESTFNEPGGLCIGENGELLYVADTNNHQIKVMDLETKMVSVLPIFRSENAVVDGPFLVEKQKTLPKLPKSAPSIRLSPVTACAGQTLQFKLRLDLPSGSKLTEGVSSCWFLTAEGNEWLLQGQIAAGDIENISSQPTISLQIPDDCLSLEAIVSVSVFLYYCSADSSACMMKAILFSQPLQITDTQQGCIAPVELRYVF", "method_in_brief": "as §1"}, "PSMD6": {"target": "T3, PSMD6 (UniProt Q15008)", "T3 sequence (whole entry)": "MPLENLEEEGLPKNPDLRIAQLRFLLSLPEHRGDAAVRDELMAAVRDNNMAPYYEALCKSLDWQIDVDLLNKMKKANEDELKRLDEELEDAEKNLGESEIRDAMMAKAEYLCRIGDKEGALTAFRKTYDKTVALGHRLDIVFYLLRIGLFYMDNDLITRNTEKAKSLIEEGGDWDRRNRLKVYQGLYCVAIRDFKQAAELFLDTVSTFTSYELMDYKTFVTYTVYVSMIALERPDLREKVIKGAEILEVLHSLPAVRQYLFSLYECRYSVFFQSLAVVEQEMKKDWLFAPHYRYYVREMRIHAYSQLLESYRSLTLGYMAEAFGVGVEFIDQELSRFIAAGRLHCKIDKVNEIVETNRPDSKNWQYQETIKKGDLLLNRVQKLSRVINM", "method_in_brief": "as §1"}, "[1]": {"target": "T4, UniProt Q12805|Q12805-2|Q12805-3|Q12805-4", "T4 sequence (whole entry)": "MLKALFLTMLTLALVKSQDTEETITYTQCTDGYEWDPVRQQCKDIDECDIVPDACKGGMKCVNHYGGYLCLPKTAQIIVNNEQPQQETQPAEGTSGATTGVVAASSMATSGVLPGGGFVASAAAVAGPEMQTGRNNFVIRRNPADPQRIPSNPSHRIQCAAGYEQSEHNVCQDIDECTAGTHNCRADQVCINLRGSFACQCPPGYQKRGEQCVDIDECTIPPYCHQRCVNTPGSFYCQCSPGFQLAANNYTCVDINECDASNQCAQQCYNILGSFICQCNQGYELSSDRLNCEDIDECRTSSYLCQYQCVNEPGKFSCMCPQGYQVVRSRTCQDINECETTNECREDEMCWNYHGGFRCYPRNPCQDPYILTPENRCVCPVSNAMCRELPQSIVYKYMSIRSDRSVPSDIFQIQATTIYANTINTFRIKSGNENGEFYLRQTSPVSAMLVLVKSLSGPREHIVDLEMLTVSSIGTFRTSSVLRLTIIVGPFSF", "method_in_brief": "as §1"}, "UniProt Q53H96|Q53H96-2": {"target": "T5, UniProt Q53H96|Q53H96-2", "T5 sequence (whole entry)": "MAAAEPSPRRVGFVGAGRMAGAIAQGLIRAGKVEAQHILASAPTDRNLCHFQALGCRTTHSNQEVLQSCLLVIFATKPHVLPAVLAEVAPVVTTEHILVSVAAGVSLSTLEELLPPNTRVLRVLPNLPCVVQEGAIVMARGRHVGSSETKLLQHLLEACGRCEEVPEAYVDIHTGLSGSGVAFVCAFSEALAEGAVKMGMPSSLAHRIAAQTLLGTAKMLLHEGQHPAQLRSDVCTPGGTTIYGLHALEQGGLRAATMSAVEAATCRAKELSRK", "method_in_brief": "as §1"}, "UniProt Q8N6R0": {"target": "T6, UniProt Q8N6R0", "T6 sequence (whole entry)": "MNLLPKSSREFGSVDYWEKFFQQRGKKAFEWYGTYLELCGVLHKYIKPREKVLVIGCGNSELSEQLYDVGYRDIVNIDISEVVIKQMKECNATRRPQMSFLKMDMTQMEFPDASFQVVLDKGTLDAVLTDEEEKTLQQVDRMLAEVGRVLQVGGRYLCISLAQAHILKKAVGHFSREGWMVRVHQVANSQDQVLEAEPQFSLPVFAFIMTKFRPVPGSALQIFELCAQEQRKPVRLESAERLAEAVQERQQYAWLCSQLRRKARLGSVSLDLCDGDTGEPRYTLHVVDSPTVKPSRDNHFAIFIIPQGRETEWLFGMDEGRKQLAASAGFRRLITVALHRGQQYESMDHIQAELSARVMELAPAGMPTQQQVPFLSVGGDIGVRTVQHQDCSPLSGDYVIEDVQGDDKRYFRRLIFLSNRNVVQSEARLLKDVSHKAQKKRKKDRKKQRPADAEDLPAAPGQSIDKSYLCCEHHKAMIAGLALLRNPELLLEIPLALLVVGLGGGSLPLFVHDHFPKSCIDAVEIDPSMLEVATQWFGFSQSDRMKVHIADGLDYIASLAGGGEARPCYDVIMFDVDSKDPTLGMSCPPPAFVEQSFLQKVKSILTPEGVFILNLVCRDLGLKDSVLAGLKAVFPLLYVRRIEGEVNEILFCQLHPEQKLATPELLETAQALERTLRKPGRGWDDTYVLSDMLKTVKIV", "method_in_brief": "as §1"}}, "note": "± gives the standard deviation of the averaged measurements. The full data set covers some 6,500 targets. This sample favours those with the largest changes."}
{"smiles": "Nc1ncnc2c1ncn2[C@@H]1O[C@H](COP(=O)(O)OP(=O)(O)OP(=O)(O)O)[C@@H](O)[C@H]1O", "note": "[adenosine triphosphate]", "values": [{"measurement": "NP40-soluble protein abundance", "setting": "LAGE3; concentration: 1mM", "result": "0.907 ± 0.071"}, {"measurement": "NP40-soluble protein abundance", "setting": "LAGE3; concentration: 2mM", "result": "0.909 ± 0.073"}, {"measurement": "NP40-soluble protein abundance", "setting": "LAGE3; concentration: 4mM", "result": "0.901 ± 0.029"}, {"measurement": "NP40-soluble protein abundance", "setting": "LAGE3; concentration: 6mM", "result": "0.881 ± 0.072"}, {"measurement": "NP40-soluble protein abundance", "setting": "LAGE3; concentration: 8mM", "result": "0.903 ± 0.034"}, {"measurement": "NP40-soluble protein abundance", "setting": "LAGE3; concentration: 10mM", "result": "0.882 ± 0.011"}, {"measurement": "NP40-soluble protein abundance", "setting": "NHLRC2; concentration: 1mM", "result": "1.01 ± 0.078"}, {"measurement": "NP40-soluble protein abundance", "setting": "NHLRC2; concentration: 2mM", "result": "0.994 ± 0.096"}, {"measurement": "NP40-soluble protein abundance", "setting": "NHLRC2; concentration: 4mM", "result": "0.979 ± 0.091"}, {"measurement": "NP40-soluble protein abundance", "setting": "NHLRC2; concentration: 6mM", "result": "0.976 ± 0.12"}, {"measurement": "NP40-soluble protein abundance", "setting": "NHLRC2; concentration: 8mM", "result": "0.985 ± 0.1"}, {"measurement": "NP40-soluble protein abundance", "setting": "NHLRC2; concentration: 10mM", "result": "0.983 ± 0.09"}, {"measurement": "NP40-soluble protein abundance", "setting": "PSMD6; concentration: 1mM", "result": "0.959 ± 0.015"}, {"measurement": "NP40-soluble protein abundance", "setting": "PSMD6; concentration: 2mM", "result": "0.9 ± 0.021"}, {"measurement": "NP40-soluble protein abundance", "setting": "PSMD6; concentration: 4mM", "result": "0.893 ± 0.022"}, {"measurement": "NP40-soluble protein abundance", "setting": "PSMD6; concentration: 6mM", "result": "0.889 ± 0.048"}, {"measurement": "NP40-soluble protein abundance", "setting": "PSMD6; concentration: 8mM", "result": "0.921 ± 0.032"}, {"measurement": "NP40-soluble protein abundance", "setting": "PSMD6; concentration: 10mM", "result": "0.886 ± 0.025"}, {"measurement": "NP40-soluble protein abundance", "setting": "[1]; concentration: 1mM", "result": "1.03 ± 0.091"}, {"measurement": "NP40-soluble protein abundance", "setting": "[1]; concentration: 2mM", "result": "1.04 ± 0.052"}, {"measurement": "NP40-soluble protein abundance", "setting": "[1]; concentration: 4mM", "result": "1.06 ± 0.075"}, {"measurement": "NP40-soluble protein abundance", "setting": "[1]; concentration: 6mM", "result": "1 ± 0.088"}, {"measurement": "NP40-soluble protein abundance", "setting": "[1]; concentration: 8mM", "result": "1.05 ± 0.023"}, {"measurement": "NP40-soluble protein abundance", "setting": "[1]; concentration: 10mM", "result": "1.04 ± 0.025"}, {"measurement": "NP40-soluble protein abundance", "setting": "UniProt Q53H96|Q53H96-2; concentration: 1mM", "result": "1.04 ± 0.076"}, {"measurement": "NP40-soluble protein abundance", "setting": "UniProt Q53H96|Q53H96-2; concentration: 2mM", "result": "1.06 ± 0.1"}, {"measurement": "NP40-soluble protein abundance", "setting": "UniProt Q53H96|Q53H96-2; concentration: 4mM", "result": "1.09 ± 0.08"}, {"measurement": "NP40-soluble protein abundance", "setting": "UniProt Q53H96|Q53H96-2; concentration: 6mM", "result": "1.01 ± 0.14"}, {"measurement": "NP40-soluble protein abundance", "setting": "UniProt Q53H96|Q53H96-2; concentration: 8mM", "result": "1.03 ± 0.11"}, {"measurement": "NP40-soluble protein abundance", "setting": "UniProt Q53H96|Q53H96-2; concentration: 10mM", "result": "1.03 ± 0.1"}, {"measurement": "NP40-soluble protein abundance", "setting": "UniProt Q8N6R0; concentration: 1mM", "result": "1.04 ± 0.096"}, {"measurement": "NP40-soluble protein abundance", "setting": "UniProt Q8N6R0; concentration: 2mM", "result": "1 ± 0.081"}, {"measurement": "NP40-soluble protein abundance", "setting": "UniProt Q8N6R0; concentration: 4mM", "result": "1.05 ± 0.072"}, {"measurement": "NP40-soluble protein abundance", "setting": "UniProt Q8N6R0; concentration: 6mM", "result": "0.979 ± 0.085"}, {"measurement": "NP40-soluble protein abundance", "setting": "UniProt Q8N6R0; concentration: 8mM", "result": "1.05 ± 0.075"}, {"measurement": "NP40-soluble protein abundance", "setting": "UniProt Q8N6R0; concentration: 10mM", "result": "1.01 ± 0.053"}]}
